# Reference: ChEMBL document CHEMBL3433997, “St. Jude Leishmania screening dataset” (2016)
# Biological target: Solute carrier family 2, facilitated glucose transporter member 1 (Homo sapiens) (UniProt P11166)
# Assay: ST_JUDE_LEISH: Cytotoxicity at 2uM final concentration against transgenic Leishmania Mexicana promastigotes LmGLUT1 that are glucose transport deficient and complemented with the human glucose transporter GLUT1. Activity is measured by DNA content using SYBR green in vitro
# Type: functional
# Chain of Solute carrier family 2, facilitated glucose transporter member 1 (Homo sapiens) (P11166 whole entry): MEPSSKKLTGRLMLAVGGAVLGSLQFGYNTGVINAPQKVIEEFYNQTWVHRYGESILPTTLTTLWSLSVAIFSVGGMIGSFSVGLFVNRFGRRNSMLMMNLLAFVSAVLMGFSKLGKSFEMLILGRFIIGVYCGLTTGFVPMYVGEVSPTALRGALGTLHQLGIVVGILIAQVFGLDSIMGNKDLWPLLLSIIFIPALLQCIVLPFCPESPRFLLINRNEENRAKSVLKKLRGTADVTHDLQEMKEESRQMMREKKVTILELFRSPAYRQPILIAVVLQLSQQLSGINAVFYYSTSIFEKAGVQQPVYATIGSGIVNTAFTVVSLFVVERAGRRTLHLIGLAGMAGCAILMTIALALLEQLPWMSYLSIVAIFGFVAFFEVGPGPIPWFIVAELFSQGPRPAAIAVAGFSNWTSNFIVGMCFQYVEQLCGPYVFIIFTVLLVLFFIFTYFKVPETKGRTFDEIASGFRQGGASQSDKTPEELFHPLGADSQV
row,SMILES,inhibition
1,N#CCCN1CCN(Cc2cccc(-c3ccc(-c4nc5ccccc5[nH]4)cc3)c2)CC1,2.32%
2,COc1ccc(-c2cccc(NC(=O)c3ccc(Cl)cc3)c2)cc1CN1CCC(O)CC1,5.4%
3,CCOC(=O)c1cccc(NC(=N)Nc2nc(C)cc(NCCc3ccccc3)n2)c1,7.04%
4,O=[N+]([O-])c1cccc(CNCC2CCN(Cc3ccc(-c4ccccc4)cc3)CC2)c1,3.06%
5,COc1ccc2nccc([C@@H](O)CN3CCC(NCc4nc5c([N+](=O)[O-])cccc5[nH]4)CC3)c2c1,2.43%
6,NC1=NC2(CCCCC2)N(OCCCCCCc2ccccc2)C(N)=N1,2.09%
7,COc1ccc2nccc(NC(=O)N3CCC(NCCOc4cc(F)cc(F)c4)CC3)c2n1,8.02%
8,O=C(Nc1cccc(CN2CCCN(Cc3ccsc3)CC2)c1)c1cc2ccccc2s1,1.11%
9,Cn1nc(C(F)(F)F)c(-c2ccc(Br)cc2)c1NC(=O)Cc1ccccc1F,-1.83%
10,CCNc1cc(C)nc(Nc2ccc(NC(=O)c3ccccc3Br)cc2)n1,8.09%
11,CC(=O)N(Cc1nc(-c2cc(C(F)(F)F)cc(C(F)(F)F)c2)cs1)c1c(C)cccc1C,4.36%
12,C(=C(c1cccs1)c1cccs1)c1ccc(CNC2CCN(Cc3ccccc3)CC2)cc1,4.45%
13,O=c1cc(NCCCNCc2ccc(C(F)(F)F)cc2F)[nH]c2ccccc12,2.19%
14,OCCN1CCN(Cc2ccc(-c3ccc(-c4nc5ccccc5[nH]4)cc3)cc2)CC1,12.1%
15,COc1ccc2ncc(F)c(NC(=O)C3CCC(NCc4cc5c(F)cccc5[nH]4)CC3)c2n1 (stereo not drawn),77.5%
16,c1ccc(N2CCN(c3cc(-c4cccnc4)nc(-c4ccncc4)n3)CC2)nc1,2.7%
17,N=C1NC(=O)C(=Cc2cn(-c3ccccc3)nc2-c2cccc(S(=O)(=O)N3CCCC3)c2)S1,8.5%
18,O=C(/C=C/c1cc(C(F)(F)F)ccc1F)NCCCCCN1CCC(c2c[nH]c3ccccc23)CC1,0.77%
19,O=C(Nc1cc(C(F)(F)F)ccc1N1CCOCC1)C(Cl)(Cl)Cl,10.4%

row,SMILES,inhibition
1,CCc1ccc(Cc2cnc3nc(N)nc(N)c3c2C)cc1CC,-1.77%
2,CCOC(=O)c1ccc(NC(=O)Nc2cccc(-c3ccc(-c4nc5cccc(C)c5[nH]4)s3)c2)cc1,-0.56%
3,Cc1cc2c(NC(=O)NC3CCN(CCc4cccc(Cl)c4)CC3)cccc2cn1,-1.26%
4,O=C(NCCCc1ccccc1)c1ccc(O)c(-c2cc(Cl)cc(Cl)c2)c1,4.73%
5,CS(=O)(=O)CCNCc1cccc(-c2ccc3c(Nc4ccc(Oc5cccnc5)cc4)ccnc3c2)c1,-1.35%
6,COc1cccc(C2CCN(CCN3CCC(CNC(=O)c4ccc(-c5ccc(C(F)(F)F)cc5)cc4)CC3)CC2)c1,-0.53%
7,O=C(NCCN1CCCc2ccccc21)C1CCN(c2nc(-c3ccc(Cl)cc3)no2)CC1,1.63%
8,CCNc1cc(-c2cccc(OC)c2)nc(Nc2ccc(F)cc2)n1,7.43%
9,CN(C)CCOc1cccc(-c2cnc(N)c(-c3nc4cc(S(C)(=O)=O)ccc4[nH]3)c2)c1,1.53%
10,O=C(NCCCCN1CCC(O)(c2ccc(Cl)cc2)CC1)c1ccc(Br)cc1,4.03%
11,CC(C)(C)c1nn(-c2ccc(Cl)cc2)c2[nH]c(=O)c(CNC3CCCC3)cc12,7.6%
12,CCOC(=O)c1cnc2c(OC)cc(OC)c(Cl)c2c1Nc1ccccc1,5.44%
13,CCCc1ccc(Nc2nc(C)cc(N(CC)CCCN3CCCCC3)n2)cc1,-3.11%
14,COc1cc(NC(=O)c2c(-c3c(F)cccc3Cl)noc2C)c(OC)cc1Cl,-2.64%
15,NS(=O)(=O)c1ccc(CNc2ccc3ncc(-c4ccc(Cl)cc4)n3n2)cc1,-0.09%
16,Cc1ccc2sc(N(CCCn3ccnc3)C(=O)c3ccco3)nc2c1C,0.64%
17,COC(=O)C(C)(C)Cc1c(SC(C)(C)C)c2cc(C(C)C)ccc2n1Cc1ccc(Cl)cc1,2.2%
18,COc1ccc(CCCN2C(=O)C(c3ccccc3)(c3ccccc3)N=C2N)cc1,-1.19%
19,COc1ccc(F)cc1-c1ccccc1CNC(=O)c1cnn(-c2ccc([N+](=O)[O-])cc2)c1C(F)(F)F,2.16%
